The supplement of paper PMC6555819

Experiments:
Experiment in all cases: PBM binding z-score (relative to random genomic background probes); higher = stronger binding; sequences stand for … in GC…GCGATTGACAGCGTAGAATGAAGG
[1] = tested on: FXR:RXRa (NR concentration 270 nM, RXRa partner concentration 90 nM)
Summary of the method: (§1)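 Binding z-scores take random background probes as their reference. They come from custom Agilent 4×180K protein-binding microarrays incubated 1 h with ligand-free nuclear receptor dimers, with antibodies against each partner (one per run) detecting binding. Scanned fluorescence was regression-normalized.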

[2] = tested on: LXRa:RXRa (NR concentration 270 nM, RXRa partner concentration 90 nM)
Summary of the method: as §1

[3] = tested on: LXRa homodimer (NR concentration 270 nM)
Summary of the method: as §1

[4] = tested on: LXRb:RXRa (NR concentration 270 nM, RXRa partner concentration 90 nM)
Summary of the method: as §1

[5] = tested on: LXRb homodimer (NR concentration 270 nM)
Summary of the method: as §1

[6] = tested on: PPARa:RXRa (NR concentration 270 nM, RXRa partner concentration 90 nM)
Summary of the method: as §1

[7] = tested on: PPARg:RXRa (NR concentration 180 nM, RXRa partner concentration 90 nM)
Summary of the method: as §1

[8] = tested on: PPARg:RXRa 270nM:90nM, anti-RXR (NR concentration 270 nM, RXRa partner concentration 90 nM)
Summary of the method: as §1

[9] = tested on: PPARg:RXRa 30nM:10nM, anti-RXR (NR concentration 30 nM, RXRa partner concentration 10 nM)
Summary of the method: as §1

[10] = tested on: PPARg:RXRa 90nM:30nM, anti-RXR (NR concentration 90 nM, RXRa partner concentration 30 nM)
Summary of the method: as §1

[11] = tested on: PPARg:RXRa DBDmut IVT, anti-RXR (DBD mutation: RXRa K156A/R161A, NR concentration 270 nM, RXRa partner concentration 90 nM)
Summary of the method: as §1

[12] = tested on: PPARg:RXRa IVT, anti-PPARg (NR concentration 270 nM, RXRa partner concentration 90 nM)
Summary of the method: as §1

[13] = tested on: PPARg DBDmut:RXRa IVT, anti-PPARg (DBD mutation: PPARg1 K132A/R137A, NR concentration 270 nM, RXRa partner concentration 90 nM)
Summary of the method: as §1

[14] = tested on: PPARg DBDmut IVT, anti-PPARg (DBD mutation: PPARg1 K132A/R137A, NR concentration 270 nM)
Summary of the method: as §1

[15] = tested on: PPARg homodimer (NR concentration 180 nM)
Summary of the method: as §1

[16] = tested on: PXR:RXRa (NR concentration 270 nM, RXRa partner concentration 90 nM)
Summary of the method: as §1

[17] = tested on: PXR homodimer (NR concentration 270 nM)
Summary of the method: as §1

[18] = tested on: RARa:RXR (NR concentration 270 nM, RXRa partner concentration 90 nM)
Summary of the method: as §1

[19] = tested on: RARa homodimer (NR concentration 270 nM)
Summary of the method: as §1

[20] = tested on: RARb:RXRa (NR concentration 270 nM, RXRa partner concentration 90 nM)
Summary of the method: as §1

Sequence: TCATATAGGTAGTACAGGTGAAAGTCGGCATCTA
- PBM binding z-score [1]: 1.11
- PBM binding z-score [2]: 1.01
- PBM binding z-score [3]: 0.38
- PBM binding z-score [4]: 0.84
- PBM binding z-score [5]: 0.0864
- PBM binding z-score [6]: 1.2
- PBM binding z-score [7]: 0.65
- PBM binding z-score [8]: 2.23
- PBM binding z-score [9]: 3.57
- PBM binding z-score [10]: 3.13
- PBM binding z-score [11]: 2.26
- PBM binding z-score [12]: 1.52
- PBM binding z-score [13]: 1.27
- PBM binding z-score [14]: 1.09
- PBM binding z-score [15]: 1.08
- PBM binding z-score [16]: 0.715
- PBM binding z-score [17]: 0.204
- PBM binding z-score [18]: 1.16
- PBM binding z-score [19]: 1.16
- PBM binding z-score [20]: 0.562

Sequence: AGAACGAGGGGAATGAGTTGATAGCACGGGTGGC
- PBM binding z-score [1]: -0.0217
- PBM binding z-score [2]: -0.0133
- PBM binding z-score [3]: -0.00891
- PBM binding z-score [4]: -0.228
- PBM binding z-score [5]: 0.0514
- PBM binding z-score [6]: 0.192
- PBM binding z-score [7]: 0.861
- PBM binding z-score [8]: -0.0385
- PBM binding z-score [9]: -0.193
- PBM binding z-score [10]: -0.152
- PBM binding z-score [11]: 1.5
- PBM binding z-score [12]: 0.636
- PBM binding z-score [13]: 0.108
- PBM binding z-score [14]: 0.301
- PBM binding z-score [15]: 0.561
- PBM binding z-score [16]: -0.115
- PBM binding z-score [17]: 0.264
- PBM binding z-score [18]: 0.125
- PBM binding z-score [19]: 0.109
- PBM binding z-score [20]: 0.142

Sequence: TCTAGCAGGCCAGAGGGTCCCTCAAGAGGTACGG
- PBM binding z-score [1]: -1.21
- PBM binding z-score [2]: -0.594
- PBM binding z-score [3]: -0.832
- PBM binding z-score [4]: -1.08
- PBM binding z-score [5]: -1.75
- PBM binding z-score [6]: -0.293
- PBM binding z-score [7]: 0.254
- PBM binding z-score [8]: 1.14
- PBM binding z-score [9]: 1.15
- PBM binding z-score [10]: 0.873
- PBM binding z-score [11]: 0.4
- PBM binding z-score [12]: -0.351
- PBM binding z-score [13]: -0.654
- PBM binding z-score [14]: -1.83
- PBM binding z-score [15]: -0.97
- PBM binding z-score [16]: -0.673
- PBM binding z-score [17]: -1.06
- PBM binding z-score [18]: -0.482
- PBM binding z-score [19]: -1.2
- PBM binding z-score [20]: -0.136

Sequence: CAAACTAGGTCAAGAGGCCAAAGTCCGCTTCCCG
- PBM binding z-score [1]: 3.54
- PBM binding z-score [2]: 2.84
- PBM binding z-score [3]: 0.509
- PBM binding z-score [4]: 1.81
- PBM binding z-score [5]: -0.0945
- PBM binding z-score [6]: 4.7
- PBM binding z-score [7]: 7.87
- PBM binding z-score [8]: 6.59
- PBM binding z-score [9]: 4.48
- PBM binding z-score [10]: 6.47
- PBM binding z-score [11]: 8.03
- PBM binding z-score [12]: 8.06
- PBM binding z-score [13]: 1.13
- PBM binding z-score [14]: 0.602
- PBM binding z-score [15]: 1.8
- PBM binding z-score [16]: 1.56
- PBM binding z-score [17]: 0.34
- PBM binding z-score [18]: 2.68
- PBM binding z-score [19]: 0.79
- PBM binding z-score [20]: 3.93

Sequence: TGTCAAAGTTCAAAGGTAGCGTAAGTATCCACAC
- PBM binding z-score [1]: 6.72
- PBM binding z-score [2]: 6.04
- PBM binding z-score [3]: 4.44
- PBM binding z-score [4]: 4.05
- PBM binding z-score [5]: 1.42
- PBM binding z-score [6]: 5.57
- PBM binding z-score [7]: 8.17
- PBM binding z-score [8]: 7.45
- PBM binding z-score [9]: 4.48
- PBM binding z-score [10]: 7.05
- PBM binding z-score [11]: 0.0975
- PBM binding z-score [12]: 4.06
- PBM binding z-score [13]: 0.876
- PBM binding z-score [14]: 0.963
- PBM binding z-score [15]: -0.119
- PBM binding z-score [16]: 5.11
- PBM binding z-score [17]: 3.16
- PBM binding z-score [18]: 4.97
- PBM binding z-score [19]: 0.73
- PBM binding z-score [20]: 5.09

Sequence: GCTCGGAGGACATGGTCAGAGCTTTGTCCGTAGA
- PBM binding z-score [1]: -0.823
- PBM binding z-score [2]: -0.697
- PBM binding z-score [3]: -0.873
- PBM binding z-score [4]: -1.01
- PBM binding z-score [5]: -1.56
- PBM binding z-score [6]: -0.666
- PBM binding z-score [7]: -0.763
- PBM binding z-score [8]: -0.775
- PBM binding z-score [9]: -1.35
- PBM binding z-score [10]: -1.09
- PBM binding z-score [11]: -0.304
- PBM binding z-score [12]: -0.659
- PBM binding z-score [13]: -2.23
- PBM binding z-score [14]: -2.05
- PBM binding z-score [15]: -2.26
- PBM binding z-score [16]: -0.77
- PBM binding z-score [17]: -0.911
- PBM binding z-score [18]: -0.833
- PBM binding z-score [19]: -1.56
- PBM binding z-score [20]: 0.679

Sequence: CCTGCTAAGTCAATGGTCAGCTAAAGCAGCTCGC
- PBM binding z-score [1]: -0.665
- PBM binding z-score [2]: -0.355
- PBM binding z-score [3]: -0.545
- PBM binding z-score [4]: -0.517
- PBM binding z-score [5]: -0.617
- PBM binding z-score [6]: -0.254
- PBM binding z-score [7]: -0.271
- PBM binding z-score [8]: 0.314
- PBM binding z-score [9]: -0.862
- PBM binding z-score [10]: 0.0482
- PBM binding z-score [11]: 0.121
- PBM binding z-score [12]: -0.663
- PBM binding z-score [13]: -1.16
- PBM binding z-score [14]: -0.747
- PBM binding z-score [15]: -0.2
- PBM binding z-score [16]: -0.405
- PBM binding z-score [17]: -0.531
- PBM binding z-score [18]: -0.153
- PBM binding z-score [19]: -0.807
- PBM binding z-score [20]: 0.498
